Results on 14 compounds are retold here after PubChem BioAssay.

Assay [1] in a line: inhibitors of TNFa-induced NFkB p65 translocation, primary screen, imaging, HUVEC, MLSMR starter and 10KST1 sets (AID 438;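 active = inhibition above 20% together with a positive visual image hit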;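 also: compound added about 3h40 before a 20 min TNFalpha stimulation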;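 as to inhibition: signal is the nuclear over cytoplasmic p65 intensity ratio per well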). The settings on record: HUVEC TNFa-induced p65 nuclear translocation; cell count: measured here: nuclei count (cytotoxicity indicator), at 2.08 µM; inhibition: at 2 µM, stronger effect = higher value, 0% TNFa-plus-vehicle, 100% no-TNFa wells.
The nature of assay [2]: reduction of polyQ htt aggregates in cells – imaging, exon1htt(103Q)mCFP cells, high-content imaging, primary screen (AID 483;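 active = visual image review flags a hit and inhibition of aggregation exceeds 20%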;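 also: compound exposure lasted 3 days before fixation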;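 as to nuclei count: percent of the per-plate median nuclei count of sample wells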). The settings on record: exon1htt(103Q)mCFP cell line, aggregate imaging, at 2 µM; inhibition of aggregation: stronger effect = higher value; nuclei count: measured here: cell count, toxicity.
Assay [3] can be described thus: endothelial E-selectin expression blockers – imaging, HUVEC, immunofluorescence, MLSMR starter and 10KST1 sets, primary screen (AID 487;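 active = visually confirmed hit in the image check and inhibition above 20%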;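 as to inhibition: signal is fraction of cell area covered by stained E-selectin grains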;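 as to nuclei count: 100% = median nuclei count of all wells on the same plate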). Particulars: HUVEC TNFalpha-induced E-selectin immunofluorescence imaging, at 2 µM; inhibition: stronger effect = higher value; nuclei count: measured here: cell number, toxicity.
In assay [4] the target is Voltage-gated potassium channel subunit beta-2 (Rattus norvegicus) (UniProt P62483). The experiment in a line: inhibitors of rat Kvbeta2 reductase activity – biochemical, NADPH fluorescence, primary screen (AID 622).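 Also: slope of raw intensity against log time taken from 70 to 1610 s.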 Particulars: recombinant KvBeta, 4-cyanobenzaldehyde reduction, at 10 µM, stronger effect = higher value.
The target is the same in assay [5]. The experiment in a line: enhancers of rat Kvbeta2 NADPH turnover – biochemical, NADPH fluorescence, primary screen (AID 623;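 active = NADPH fluorescence slope more negative than the mean of all samples by about 3 SD, 99.7% confidence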;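 also: fluorescence intensity change per second fitted from 20 to 320 s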). The settings on record: Recombinant KvBeta, NADPH fluorescence decrease slope, 10 min; at 10 µM; stronger effect = lower value.
The target in assay [6] is Alpha-2C adrenergic receptor (Homo sapiens) (UniProt P18825). The experiment in a line: compounds altering alpha2C-coupled GIRK flux – cell-based, HEK293 alpha2C/GIRK1/2, thallium flux, primary screen (AID 624;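 active = fluorescence slope after compound addition differing from the mean of all screened samples at 99.7% confidence, in either direction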;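 also: slope of fluorescence ratio to pre-addition baseline per second over 15 to 24 s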). Particulars: thallium flux BTC fluorescence, at 10 µM, actives lie on both sides.
Assay [7] is described as follows: blockers of RIG-like receptor reporter activation – cell-based, Sendai virus stimulus, luciferase, 10K MLSCN set, TLR/RLR signaling modifier project, primary screen (AID 602276;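 active = inhibition at or above 50% at 10 µM; inactive = inhibition below 50%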;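 also: firefly luciferase from ISG56 promoter only with Renilla not read in this screen; 0% = Sendai virus plus DMSO and 100% = medium plus DMSO without virus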). Particulars: HEK293 RL24 IRF3 luciferase reporter, at 10 µM, stronger effect = higher value. (In a reporter assay the amount or activity of a reporter protein is the signal.)
Assay [8] is described as follows: TLR3 IRF3 reporter activation blockers – cell-based, poly I:C stimulus, luciferase, 10K MLSCN set, primary screen (AID 602277;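 active = inhibition of the reporter signal at or above 50%; inactive = inhibition below 50%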). Particulars: HEK293-TLR3 RL24 IRF3 luciferase reporter, at 10 µM, stronger effect = higher value.

Calls of active or inactive are those of the source.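 The calls were made as follows, unless noted: active = fluorescence slope higher than the sample average by over 3 SD (cut at about -0.22 in these data, passing the limit was not always enough); inactive = the rest.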

Sequence of Voltage-gated potassium channel subunit beta-2 (Rattus norvegicus) (P62483 whole entry, looked up): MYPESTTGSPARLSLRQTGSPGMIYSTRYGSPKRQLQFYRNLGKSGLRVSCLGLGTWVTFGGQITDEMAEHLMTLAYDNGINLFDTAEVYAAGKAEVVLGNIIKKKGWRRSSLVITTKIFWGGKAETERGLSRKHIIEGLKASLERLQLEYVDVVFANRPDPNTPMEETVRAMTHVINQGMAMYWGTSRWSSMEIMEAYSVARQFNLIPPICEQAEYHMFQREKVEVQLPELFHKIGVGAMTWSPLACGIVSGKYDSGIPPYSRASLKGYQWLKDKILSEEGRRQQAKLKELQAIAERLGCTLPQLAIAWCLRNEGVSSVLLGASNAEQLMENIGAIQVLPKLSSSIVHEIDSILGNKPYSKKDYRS
Sequence of Alpha-2C adrenergic receptor (Homo sapiens) (P18825 whole entry, looked up): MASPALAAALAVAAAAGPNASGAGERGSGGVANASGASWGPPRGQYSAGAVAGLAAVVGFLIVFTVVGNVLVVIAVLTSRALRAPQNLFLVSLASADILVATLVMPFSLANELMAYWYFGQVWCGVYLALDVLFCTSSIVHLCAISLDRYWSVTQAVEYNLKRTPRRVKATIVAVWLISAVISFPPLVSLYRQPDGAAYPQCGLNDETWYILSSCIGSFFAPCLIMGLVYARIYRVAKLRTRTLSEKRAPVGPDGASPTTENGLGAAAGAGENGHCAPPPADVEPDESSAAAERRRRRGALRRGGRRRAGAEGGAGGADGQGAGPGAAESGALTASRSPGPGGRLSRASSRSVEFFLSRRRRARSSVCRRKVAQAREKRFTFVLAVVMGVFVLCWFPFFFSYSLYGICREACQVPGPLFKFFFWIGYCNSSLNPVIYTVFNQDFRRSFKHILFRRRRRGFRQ

As usually defined, the inhibition is the relative decrease from the control value, in per cent. Consider `Cc1nn(-c2ccccc2)c2c1C(O)n1c(nc3ccccc31)S2` (centres undefined), for which the cell count in assay [1] was 453. Further, the inhibition is 2.5% (inactive) in assay [1], -10.2% (inactive) in assay [3], 14% (inactive) in assay [7] and 28.4% (inactive) in assay [8]. Moreover, in assay [2], the inhibition of aggregation was 8.2% (inactive). The nuclei count in assay [2] is 83%; in assay [3], 100%. Moreover, the fluorescence slope in assay [4] is -0.466 (inactive). Also, the NADPH fluorescence slope in assay [5] was -0.000266 (inactive). Further, the slope in assay [6] is 0.00554 (inactive).
For `COc1ccccc1C(=O)N1CCN(CCc2ccccc2)CC1`, in assay [1], the cell count amounted to 341. For the same compound, the inhibition is 3.2% (inactive) in assay [1], 6% (inactive) in assay [3], 8.51% (inactive) in assay [7] and 0.325% (inactive) in assay [8]. For the same compound, in assay [2], the inhibition of aggregation is -5.8% (inactive). Also, the nuclei count amounted to 100% in assay [2] and 104% in assay [3]. In addition, the fluorescence slope in assay [4] was -0.385 (inactive). Besides, the NADPH fluorescence slope in assay [5] is 1.9e-05 (inactive). For the same compound, the slope in assay [6] is 0.00331 (inactive).
For the compound `CC(C)c1nc(N2CCN(C(=O)c3ccco3)CC2)c2c3c(sc2n1)CCCC3`, the cell count in assay [1] was 748. Moreover, the inhibition in assay [1] was -9.7% (inactive); in assay [3], -7.6% (inactive); in assay [7], 15.9% (inactive); in assay [8] it was -5.95% (inactive). The inhibition of aggregation in assay [2] was -12.3% (inactive). The nuclei count in assay [2] is 94.5%; in assay [3], 103%. The fluorescence slope in assay [4] was -0.486 (inactive). In addition, the NADPH fluorescence slope in assay [5] was 5.1e-05 (inactive). Further, the slope in assay [6] is 0.00628 (inactive).
For `COc1ccc(C)cc1C(=O)CCC(=O)Nc1ccccc1N1CCOCC1`, the cell count in assay [1] stood at 382. The inhibition was 8.3% (inactive) in assay [1], -18.1% (inactive) in assay [3], 18.5% (inactive) in assay [7] and 18.2% (inactive) in assay [8]. In assay [2], the inhibition of aggregation was 3.1% (inactive). Moreover, the nuclei count in assay [2] came to 103%; in assay [3], 113%. Further, the fluorescence slope in assay [4] is -0.605 (inactive). Besides, the NADPH fluorescence slope in assay [5] was -5.1e-05 (inactive). The slope in assay [6] is 0.00373 (inactive).
For `CCCC(=O)Nc1ccc(NC(=O)c2ccccc2OC)cn1`, the cell count in assay [1] was determined as 376. Besides, the inhibition was -3.6% (inactive) in assay [1], -23.7% (inactive) in assay [3], 1.27% (inactive) in assay [7] and -1.09% (inactive) in assay [8]. The inhibition of aggregation in assay [2] was 18.8% (inactive). Also, the values for the nuclei count in assay [2] and in assay [3] were 90.7% and 96.3%, respectively. Further, the fluorescence slope in assay [4] is -0.442 (inactive). Also, in assay [5], the NADPH fluorescence slope is 7.2e-05 (inactive). Also, the slope in assay [6] was 0.00808 (inactive).
Consider `CC(=O)C1=C(O)C(=O)N(C2CCCCC2)C1c1ccccc1` (centres undefined), for which the cell count in assay [1] was determined as 467. For the same compound, the inhibition was -10.8% (inactive) in assay [1], -95.4% (inactive) in assay [3], 18.2% (inactive) in assay [7] and 15.5% (inactive) in assay [8]. The inhibition of aggregation in assay [2] was -19.1% (inactive). Also, the results for the nuclei count in assay [2] and in assay [3] were 104% and 176%, respectively. In addition, the fluorescence slope in assay [4] was -0.448 (inactive). Also, the NADPH fluorescence slope in assay [5] is -9.9e-06 (inactive). In addition, the slope in assay [6] was 0.00562 (inactive).
Take `CCOC(=O)c1sc2nc(SCC#N)n(CCCN3CCCC3=O)c(=O)c2c1C`: the cell count in assay [1] worked out at 399. Further, the inhibition in assay [1] was 3.4% (inactive); in assay [3] it was 49% (inactive); in assay [7], 4.69% (inactive); in assay [8], -8.03% (inactive). Besides, in assay [2], the inhibition of aggregation was -11.9% (inactive). The nuclei count in assay [2] stood at 89.9%; in assay [3], 96.1%. Besides, the fluorescence slope in assay [4] was -0.461 (inactive). The NADPH fluorescence slope in assay [5] is -6.7e-05 (inactive). Moreover, the slope in assay [6] was 0.00586 (inactive).
For `O=C(O)CCCc1nc(-c2ccccc2)no1`, in assay [1], the cell count was 726. Further, the inhibition in assay [1] is -1.7% (inactive); in assay [3], 22.1% (inactive); in assay [7] it was 16.6% (inactive); in assay [8] it was 20.7% (inactive). Further, the inhibition of aggregation in assay [2] was -4.5% (inactive). Besides, the results for the nuclei count in assay [2] and in assay [3] were 91.6% and 108%, respectively. Moreover, the fluorescence slope in assay [4] was -0.447 (inactive). Besides, the NADPH fluorescence slope in assay [5] is 1.4e-05 (inactive). Also, the slope in assay [6] is 0.00583 (inactive).
With `CCc1c(C(=O)Nc2cc(C)ccc2OC)[nH]c(C)c1C(C)=O`, the cell count in assay [1] was 313. The inhibition was -1.7% (inactive) in assay [1], 2.7% (inactive) in assay [3], 23.1% (inactive) in assay [7] and 27.6% (inactive) in assay [8]. Besides, the inhibition of aggregation in assay [2] was -4.5% (inactive). Moreover, the nuclei count was found to be 65.3% in assay [2] and 76.2% in assay [3]. In assay [4], the fluorescence slope is -0.424 (inactive). Moreover, the NADPH fluorescence slope in assay [5] is 1.1e-05 (inactive). Besides, in assay [6], the slope was 0.00495 (inactive).
On to `COCCNC(=O)C(c1cccs1)N(C(=O)Cn1nnc2ccccc21)c1ccccc1` (centres undefined), for which, in assay [1], the cell count was 385. For the same compound, the inhibition in assay [1] is 5.9% (inactive); in assay [3], 24.6% (inactive); in assay [7] it was 10.7% (inactive); in assay [8], 6.48% (inactive). Moreover, in assay [2], the inhibition of aggregation was 0.7% (inactive). For the same compound, the figures for the nuclei count in assay [2] and in assay [3] were 98.9% and 93.8%, respectively. Further, in assay [4], the fluorescence slope is -0.506 (inactive). In addition, the NADPH fluorescence slope in assay [5] is -1.1e-05 (inactive). Further, the slope in assay [6] is 0.00629 (inactive).
In the case of `CSc1nc2ccc(S(=O)(=O)N3CCOCC3)cc2s1`, the cell count in assay [1] came out at 328. The inhibition in assay [1] was -2.2% (inactive); in assay [3], -22% (inactive); in assay [7] it was 17.9% (inactive); in assay [8], 15.4% (inactive). The inhibition of aggregation in assay [2] is 28.3% (inactive). Besides, the nuclei count in assay [2] was 95.2%; in assay [3], 129%. Moreover, in assay [4], the fluorescence slope is -0.415 (inactive). In assay [5], the NADPH fluorescence slope was -6.4e-05 (inactive). In addition, the slope in assay [6] is 0.00411 (inactive).
Turning to `Cc1cc(S(=O)(=O)N(Cc2ccccc2)Cc2ccc(N(C)C)cc2)ccc1-n1cnnn1`, the cell count in assay [1] came out at 793. Also, the inhibition in assay [1] is 3.3% (inactive); in assay [3], -58.8% (inactive); in assay [7], 15.7% (inactive); in assay [8], 36.4% (inactive). The inhibition of aggregation in assay [2] was -7.8% (inactive). In addition, the nuclei count in assay [2] worked out at 94.8%; in assay [3], 130%. For the same compound, in assay [4], the fluorescence slope is -0.293 (inactive). For the same compound, in assay [5], the NADPH fluorescence slope is -5.5e-05 (inactive). Besides, in assay [6], the slope was 0.00447 (inactive).
Consider `CC(C)COc1ccc(-c2nnn(CC(=O)N3CCCC3)n2)cc1`, for which the cell count in assay [1] was found to be 473. Moreover, the inhibition in assay [1] was -5.5% (inactive); in assay [3] it was 19.6% (inactive); in assay [7] it was -2.78% (inactive); in assay [8] it was -17.8% (inactive). Also, the inhibition of aggregation in assay [2] is -13.3% (inactive). Further, the figures for the nuclei count in assay [2] and in assay [3] were 106% and 109%, respectively. In addition, the fluorescence slope in assay [4] is -0.564 (inactive). The NADPH fluorescence slope in assay [5] is -5.5e-05 (inactive). In addition, in assay [6], the slope is 0.00381 (inactive).
Take `O=C(Nc1ccc(O)cc1)C1CCCN1S(=O)(=O)c1ccc(F)cc1` (centres undefined): the cell count in assay [1] turned out to be 598. The inhibition in assay [1] is -2.1% (inactive); in assay [3], -33.3% (inactive); in assay [7] it was 8.7% (inactive); in assay [8], 9.85% (inactive). Further, in assay [2], the inhibition of aggregation was -9.8% (inactive). Moreover, the nuclei count was found to be 90% in assay [2] and 119% in assay [3]. Further, the fluorescence slope in assay [4] was -0.497 (inactive). Moreover, the NADPH fluorescence slope in assay [5] was -2.5e-05 (inactive). For the same compound, the slope in assay [6] is 0.00664 (inactive).
